The supplement of paper PMC11732987, “Enantioselective OTUD7B fragment discovery through chemoproteomics screening and high-throughput optimisation” (Communications Chemistry, 2025)

Key:
Test in all cases: log2 ratio of Biotin-Ahx-Ub-VS probe labelling (fragment/DMSO); higher = less target engagement (more negative = stronger competition), active = hit call of the paper (q ≤ 0.05, log2 ratio ≤ -1)
Conditions in all cases: compound concentration: 200 uM; treatment time: 3 h
USP42 = target: T1, USP42 (UniProt Q9H9J4)
T1 sequence (whole entry): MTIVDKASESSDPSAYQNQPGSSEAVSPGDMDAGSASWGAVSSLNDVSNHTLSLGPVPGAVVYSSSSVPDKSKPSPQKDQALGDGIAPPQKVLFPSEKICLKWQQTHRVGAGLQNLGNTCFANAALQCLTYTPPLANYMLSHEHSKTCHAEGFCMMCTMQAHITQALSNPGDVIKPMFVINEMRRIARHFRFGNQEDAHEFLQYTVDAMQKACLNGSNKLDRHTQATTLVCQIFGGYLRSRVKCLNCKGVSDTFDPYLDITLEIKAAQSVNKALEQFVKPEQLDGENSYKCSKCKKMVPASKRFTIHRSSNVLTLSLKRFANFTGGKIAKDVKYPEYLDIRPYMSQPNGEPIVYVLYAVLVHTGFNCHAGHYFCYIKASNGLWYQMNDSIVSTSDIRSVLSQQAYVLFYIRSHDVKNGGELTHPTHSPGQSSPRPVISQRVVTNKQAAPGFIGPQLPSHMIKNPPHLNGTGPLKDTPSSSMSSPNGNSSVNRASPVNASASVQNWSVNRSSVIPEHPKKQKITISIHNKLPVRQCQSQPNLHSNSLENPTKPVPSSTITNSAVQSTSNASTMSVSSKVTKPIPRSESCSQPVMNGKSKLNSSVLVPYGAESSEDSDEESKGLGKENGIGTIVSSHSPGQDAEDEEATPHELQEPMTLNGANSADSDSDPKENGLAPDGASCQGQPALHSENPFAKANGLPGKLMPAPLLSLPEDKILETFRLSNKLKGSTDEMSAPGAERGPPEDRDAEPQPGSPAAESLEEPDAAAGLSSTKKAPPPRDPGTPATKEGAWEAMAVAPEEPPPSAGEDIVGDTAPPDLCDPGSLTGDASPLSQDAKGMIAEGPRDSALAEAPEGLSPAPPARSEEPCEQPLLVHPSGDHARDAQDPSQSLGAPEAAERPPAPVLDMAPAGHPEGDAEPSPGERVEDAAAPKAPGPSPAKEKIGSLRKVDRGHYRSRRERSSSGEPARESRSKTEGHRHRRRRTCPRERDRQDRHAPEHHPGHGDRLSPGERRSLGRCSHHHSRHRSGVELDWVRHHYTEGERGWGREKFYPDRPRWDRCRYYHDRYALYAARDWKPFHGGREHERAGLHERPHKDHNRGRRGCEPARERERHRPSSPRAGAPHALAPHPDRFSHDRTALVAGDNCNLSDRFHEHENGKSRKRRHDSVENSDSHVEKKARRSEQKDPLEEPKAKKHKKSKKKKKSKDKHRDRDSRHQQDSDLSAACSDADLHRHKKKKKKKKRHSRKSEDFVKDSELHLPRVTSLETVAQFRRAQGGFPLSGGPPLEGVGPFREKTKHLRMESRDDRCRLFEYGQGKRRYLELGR
Procedure, shortened: (§1)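 Using Biotin-Ahx-Ub-VS at 0.5 µM final for 1 h, DUBs were labelled in HEK293T lysate (495 µg per sample) that had first been treated in triplicate with fragment at 200 µM or vehicle for 3 h. NeutrAvidin enrichment, LysC and trypsin digestion and diaPASEF LC-MS/MS followed. Spectronaut label-free quantities were global-median-normalised. Values are average log2 fragment/vehicle ratios by unpaired t-test, using proteins with ≥2 unique peptides.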

USP46 = USP46 (UniProt P62068)
Procedure, shortened: as §1

USP47 = target: T2, USP47 (UniProt Q96K76)
T2 sequence (whole entry): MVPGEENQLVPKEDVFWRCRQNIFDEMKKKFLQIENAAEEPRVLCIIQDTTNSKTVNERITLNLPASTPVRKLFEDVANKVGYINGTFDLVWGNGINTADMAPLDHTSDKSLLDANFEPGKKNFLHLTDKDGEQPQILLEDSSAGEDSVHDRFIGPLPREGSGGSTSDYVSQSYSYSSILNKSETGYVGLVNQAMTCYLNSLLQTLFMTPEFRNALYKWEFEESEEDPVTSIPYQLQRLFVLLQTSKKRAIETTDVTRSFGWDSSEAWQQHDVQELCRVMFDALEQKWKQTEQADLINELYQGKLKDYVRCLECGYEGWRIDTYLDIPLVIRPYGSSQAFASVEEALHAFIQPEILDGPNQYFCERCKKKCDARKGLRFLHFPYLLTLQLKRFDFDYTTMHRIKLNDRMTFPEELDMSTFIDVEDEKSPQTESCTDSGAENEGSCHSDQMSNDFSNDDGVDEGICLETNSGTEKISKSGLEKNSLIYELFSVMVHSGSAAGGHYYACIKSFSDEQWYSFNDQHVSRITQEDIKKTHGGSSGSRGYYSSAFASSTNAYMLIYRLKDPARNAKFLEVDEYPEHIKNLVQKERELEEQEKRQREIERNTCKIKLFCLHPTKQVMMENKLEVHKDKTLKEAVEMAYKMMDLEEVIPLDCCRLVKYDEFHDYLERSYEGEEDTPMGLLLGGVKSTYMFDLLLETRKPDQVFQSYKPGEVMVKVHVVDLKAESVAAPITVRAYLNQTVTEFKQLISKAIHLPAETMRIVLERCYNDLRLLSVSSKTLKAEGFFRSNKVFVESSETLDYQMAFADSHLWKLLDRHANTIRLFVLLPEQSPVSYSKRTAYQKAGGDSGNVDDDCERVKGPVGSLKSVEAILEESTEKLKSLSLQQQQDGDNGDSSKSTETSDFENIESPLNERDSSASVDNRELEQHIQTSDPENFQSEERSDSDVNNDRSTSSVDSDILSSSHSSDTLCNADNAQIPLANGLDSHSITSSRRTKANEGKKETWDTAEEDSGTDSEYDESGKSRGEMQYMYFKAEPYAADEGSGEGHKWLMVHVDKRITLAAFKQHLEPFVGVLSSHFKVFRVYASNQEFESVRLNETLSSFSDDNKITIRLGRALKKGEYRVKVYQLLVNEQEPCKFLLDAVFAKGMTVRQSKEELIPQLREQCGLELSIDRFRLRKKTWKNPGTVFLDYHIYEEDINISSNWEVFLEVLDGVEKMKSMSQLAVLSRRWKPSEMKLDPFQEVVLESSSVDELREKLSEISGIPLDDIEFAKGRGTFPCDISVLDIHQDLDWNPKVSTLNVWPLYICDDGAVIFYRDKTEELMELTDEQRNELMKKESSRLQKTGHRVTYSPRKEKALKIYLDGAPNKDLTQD
Procedure, shortened: as §1

USP48 = target: T3, USP48 (UniProt Q86UV5)
T3 sequence (whole entry): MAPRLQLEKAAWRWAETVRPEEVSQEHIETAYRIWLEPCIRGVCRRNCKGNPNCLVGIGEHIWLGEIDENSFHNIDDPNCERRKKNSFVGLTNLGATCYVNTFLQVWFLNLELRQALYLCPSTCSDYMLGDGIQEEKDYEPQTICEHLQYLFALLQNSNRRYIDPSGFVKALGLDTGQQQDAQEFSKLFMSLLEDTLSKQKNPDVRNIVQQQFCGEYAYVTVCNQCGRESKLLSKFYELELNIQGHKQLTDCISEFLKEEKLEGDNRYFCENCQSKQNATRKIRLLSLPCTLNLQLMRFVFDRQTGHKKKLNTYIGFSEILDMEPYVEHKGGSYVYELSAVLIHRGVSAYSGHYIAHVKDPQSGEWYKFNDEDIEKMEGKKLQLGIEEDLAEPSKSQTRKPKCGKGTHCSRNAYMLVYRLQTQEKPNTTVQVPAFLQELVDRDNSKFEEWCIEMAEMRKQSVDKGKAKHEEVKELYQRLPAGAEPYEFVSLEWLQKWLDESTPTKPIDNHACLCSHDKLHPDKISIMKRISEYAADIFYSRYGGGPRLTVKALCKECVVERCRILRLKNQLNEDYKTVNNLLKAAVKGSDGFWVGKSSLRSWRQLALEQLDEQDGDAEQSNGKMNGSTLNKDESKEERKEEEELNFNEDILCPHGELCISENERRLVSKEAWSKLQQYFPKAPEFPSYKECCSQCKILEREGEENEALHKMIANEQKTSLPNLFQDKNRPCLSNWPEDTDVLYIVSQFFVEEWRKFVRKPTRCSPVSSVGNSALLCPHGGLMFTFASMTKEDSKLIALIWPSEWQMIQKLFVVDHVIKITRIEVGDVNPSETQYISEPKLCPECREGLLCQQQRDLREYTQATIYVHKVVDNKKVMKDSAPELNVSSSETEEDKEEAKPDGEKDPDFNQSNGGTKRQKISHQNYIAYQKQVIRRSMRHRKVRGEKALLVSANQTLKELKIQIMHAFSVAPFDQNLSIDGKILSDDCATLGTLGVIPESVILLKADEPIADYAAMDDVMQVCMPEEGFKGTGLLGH
Procedure, shortened: as §1

USP5 = target: T4, USP5 (UniProt P45974)
T4 sequence (whole entry): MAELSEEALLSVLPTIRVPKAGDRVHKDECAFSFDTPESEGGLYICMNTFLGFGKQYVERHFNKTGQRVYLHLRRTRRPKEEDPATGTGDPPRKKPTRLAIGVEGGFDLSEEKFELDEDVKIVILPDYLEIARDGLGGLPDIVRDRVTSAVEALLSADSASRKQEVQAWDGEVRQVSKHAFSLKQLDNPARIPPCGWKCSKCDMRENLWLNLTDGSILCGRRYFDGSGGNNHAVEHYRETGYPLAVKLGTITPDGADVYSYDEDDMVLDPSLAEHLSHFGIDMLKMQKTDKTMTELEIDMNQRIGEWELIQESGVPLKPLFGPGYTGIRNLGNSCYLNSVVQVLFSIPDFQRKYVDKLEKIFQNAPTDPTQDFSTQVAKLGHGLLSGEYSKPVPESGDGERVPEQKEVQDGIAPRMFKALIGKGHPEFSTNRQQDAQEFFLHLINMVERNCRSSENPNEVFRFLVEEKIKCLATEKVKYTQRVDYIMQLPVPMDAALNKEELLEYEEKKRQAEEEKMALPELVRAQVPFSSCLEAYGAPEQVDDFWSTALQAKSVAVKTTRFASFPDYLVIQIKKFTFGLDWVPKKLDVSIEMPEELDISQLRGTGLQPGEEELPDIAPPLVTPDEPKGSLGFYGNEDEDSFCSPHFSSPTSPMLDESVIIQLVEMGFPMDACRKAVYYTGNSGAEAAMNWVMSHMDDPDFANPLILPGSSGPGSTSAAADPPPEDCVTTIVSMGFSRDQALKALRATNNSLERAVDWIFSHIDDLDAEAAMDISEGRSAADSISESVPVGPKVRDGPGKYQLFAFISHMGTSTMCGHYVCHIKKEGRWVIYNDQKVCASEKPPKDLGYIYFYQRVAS
Procedure, shortened: as §1

USP54 = USP54 (UniProt Q70EL1)
Procedure, shortened: as §1

USP7 = USP7 (UniProt Q93009)
Procedure, shortened: as §1

USP8 = target: T5, USP8 (UniProt P40818)
T5 sequence (whole entry): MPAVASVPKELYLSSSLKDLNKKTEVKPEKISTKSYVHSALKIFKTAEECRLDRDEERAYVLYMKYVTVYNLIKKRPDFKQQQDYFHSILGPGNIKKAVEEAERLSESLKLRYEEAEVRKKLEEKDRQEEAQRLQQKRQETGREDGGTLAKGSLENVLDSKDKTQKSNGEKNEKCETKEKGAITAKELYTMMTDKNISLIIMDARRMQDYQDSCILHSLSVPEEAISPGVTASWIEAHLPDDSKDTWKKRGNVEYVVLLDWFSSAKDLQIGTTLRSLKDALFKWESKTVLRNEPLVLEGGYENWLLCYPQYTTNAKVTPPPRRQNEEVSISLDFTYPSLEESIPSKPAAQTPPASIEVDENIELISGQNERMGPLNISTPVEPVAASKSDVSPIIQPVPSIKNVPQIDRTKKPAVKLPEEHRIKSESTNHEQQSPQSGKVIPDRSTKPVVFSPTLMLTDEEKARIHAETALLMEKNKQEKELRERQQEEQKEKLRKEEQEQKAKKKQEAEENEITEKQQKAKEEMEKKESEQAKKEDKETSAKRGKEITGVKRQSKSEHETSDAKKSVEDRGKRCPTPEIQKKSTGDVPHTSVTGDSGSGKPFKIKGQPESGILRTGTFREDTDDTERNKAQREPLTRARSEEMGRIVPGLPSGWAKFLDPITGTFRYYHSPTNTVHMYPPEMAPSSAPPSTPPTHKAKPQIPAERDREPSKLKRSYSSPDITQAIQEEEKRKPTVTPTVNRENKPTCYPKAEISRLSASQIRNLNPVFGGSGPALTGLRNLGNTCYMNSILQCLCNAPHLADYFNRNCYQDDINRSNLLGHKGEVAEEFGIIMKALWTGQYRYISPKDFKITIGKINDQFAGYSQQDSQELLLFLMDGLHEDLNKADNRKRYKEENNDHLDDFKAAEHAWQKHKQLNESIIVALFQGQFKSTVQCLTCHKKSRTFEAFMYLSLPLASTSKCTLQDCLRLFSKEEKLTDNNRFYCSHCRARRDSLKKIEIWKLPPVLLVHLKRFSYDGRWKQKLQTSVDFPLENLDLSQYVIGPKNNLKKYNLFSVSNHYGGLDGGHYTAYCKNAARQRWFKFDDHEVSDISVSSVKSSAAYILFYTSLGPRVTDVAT
Procedure, shortened: as §1

USP9X = USP9X (UniProt Q93008)
Procedure, shortened: as §1

UniProt O00487 = target: UniProt O00487
Procedure, shortened: as §1

Measured: log2 ratio of Biotin-Ahx-Ub-VS probe labelling

Sequence of USP7 (Q93009 whole entry, looked up): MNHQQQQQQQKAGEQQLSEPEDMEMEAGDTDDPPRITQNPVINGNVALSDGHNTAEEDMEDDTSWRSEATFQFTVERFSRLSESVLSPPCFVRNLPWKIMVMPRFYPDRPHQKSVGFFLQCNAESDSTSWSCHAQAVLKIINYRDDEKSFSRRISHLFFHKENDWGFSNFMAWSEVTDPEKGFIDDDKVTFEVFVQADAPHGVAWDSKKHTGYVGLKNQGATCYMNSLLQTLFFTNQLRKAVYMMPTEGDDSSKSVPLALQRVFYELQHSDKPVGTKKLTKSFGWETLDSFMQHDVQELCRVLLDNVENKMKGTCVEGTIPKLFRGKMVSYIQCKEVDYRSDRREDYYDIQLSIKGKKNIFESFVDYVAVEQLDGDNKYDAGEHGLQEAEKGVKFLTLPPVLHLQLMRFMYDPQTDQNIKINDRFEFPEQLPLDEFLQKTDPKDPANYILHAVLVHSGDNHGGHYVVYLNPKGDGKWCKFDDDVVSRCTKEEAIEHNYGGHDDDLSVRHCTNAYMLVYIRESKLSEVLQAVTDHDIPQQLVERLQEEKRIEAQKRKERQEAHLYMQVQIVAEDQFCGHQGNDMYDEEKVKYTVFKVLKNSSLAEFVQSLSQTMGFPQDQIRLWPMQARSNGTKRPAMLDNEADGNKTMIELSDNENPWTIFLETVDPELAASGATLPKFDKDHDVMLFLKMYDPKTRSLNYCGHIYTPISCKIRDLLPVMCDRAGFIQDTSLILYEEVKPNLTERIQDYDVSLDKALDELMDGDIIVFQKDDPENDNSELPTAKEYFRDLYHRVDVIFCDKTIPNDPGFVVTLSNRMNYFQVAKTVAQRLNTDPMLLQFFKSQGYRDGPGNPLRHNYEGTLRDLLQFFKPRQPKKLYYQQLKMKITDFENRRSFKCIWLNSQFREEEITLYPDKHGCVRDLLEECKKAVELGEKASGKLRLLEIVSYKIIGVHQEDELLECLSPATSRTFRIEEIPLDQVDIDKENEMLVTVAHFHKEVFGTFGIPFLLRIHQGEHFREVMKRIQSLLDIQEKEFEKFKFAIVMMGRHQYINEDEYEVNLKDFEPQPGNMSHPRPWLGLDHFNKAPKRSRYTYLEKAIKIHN
Sequence of USP46 (P62068 whole entry): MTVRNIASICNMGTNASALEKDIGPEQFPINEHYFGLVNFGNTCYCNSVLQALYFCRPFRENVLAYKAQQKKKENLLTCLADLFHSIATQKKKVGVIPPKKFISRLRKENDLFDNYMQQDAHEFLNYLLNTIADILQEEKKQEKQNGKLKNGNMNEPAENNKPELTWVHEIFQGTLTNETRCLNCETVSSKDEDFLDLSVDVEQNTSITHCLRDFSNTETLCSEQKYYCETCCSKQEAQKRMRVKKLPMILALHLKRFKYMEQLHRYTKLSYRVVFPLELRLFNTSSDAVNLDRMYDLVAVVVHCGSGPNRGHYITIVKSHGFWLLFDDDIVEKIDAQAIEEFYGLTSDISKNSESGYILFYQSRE
Sequence of USP54 (Q70EL1 whole entry): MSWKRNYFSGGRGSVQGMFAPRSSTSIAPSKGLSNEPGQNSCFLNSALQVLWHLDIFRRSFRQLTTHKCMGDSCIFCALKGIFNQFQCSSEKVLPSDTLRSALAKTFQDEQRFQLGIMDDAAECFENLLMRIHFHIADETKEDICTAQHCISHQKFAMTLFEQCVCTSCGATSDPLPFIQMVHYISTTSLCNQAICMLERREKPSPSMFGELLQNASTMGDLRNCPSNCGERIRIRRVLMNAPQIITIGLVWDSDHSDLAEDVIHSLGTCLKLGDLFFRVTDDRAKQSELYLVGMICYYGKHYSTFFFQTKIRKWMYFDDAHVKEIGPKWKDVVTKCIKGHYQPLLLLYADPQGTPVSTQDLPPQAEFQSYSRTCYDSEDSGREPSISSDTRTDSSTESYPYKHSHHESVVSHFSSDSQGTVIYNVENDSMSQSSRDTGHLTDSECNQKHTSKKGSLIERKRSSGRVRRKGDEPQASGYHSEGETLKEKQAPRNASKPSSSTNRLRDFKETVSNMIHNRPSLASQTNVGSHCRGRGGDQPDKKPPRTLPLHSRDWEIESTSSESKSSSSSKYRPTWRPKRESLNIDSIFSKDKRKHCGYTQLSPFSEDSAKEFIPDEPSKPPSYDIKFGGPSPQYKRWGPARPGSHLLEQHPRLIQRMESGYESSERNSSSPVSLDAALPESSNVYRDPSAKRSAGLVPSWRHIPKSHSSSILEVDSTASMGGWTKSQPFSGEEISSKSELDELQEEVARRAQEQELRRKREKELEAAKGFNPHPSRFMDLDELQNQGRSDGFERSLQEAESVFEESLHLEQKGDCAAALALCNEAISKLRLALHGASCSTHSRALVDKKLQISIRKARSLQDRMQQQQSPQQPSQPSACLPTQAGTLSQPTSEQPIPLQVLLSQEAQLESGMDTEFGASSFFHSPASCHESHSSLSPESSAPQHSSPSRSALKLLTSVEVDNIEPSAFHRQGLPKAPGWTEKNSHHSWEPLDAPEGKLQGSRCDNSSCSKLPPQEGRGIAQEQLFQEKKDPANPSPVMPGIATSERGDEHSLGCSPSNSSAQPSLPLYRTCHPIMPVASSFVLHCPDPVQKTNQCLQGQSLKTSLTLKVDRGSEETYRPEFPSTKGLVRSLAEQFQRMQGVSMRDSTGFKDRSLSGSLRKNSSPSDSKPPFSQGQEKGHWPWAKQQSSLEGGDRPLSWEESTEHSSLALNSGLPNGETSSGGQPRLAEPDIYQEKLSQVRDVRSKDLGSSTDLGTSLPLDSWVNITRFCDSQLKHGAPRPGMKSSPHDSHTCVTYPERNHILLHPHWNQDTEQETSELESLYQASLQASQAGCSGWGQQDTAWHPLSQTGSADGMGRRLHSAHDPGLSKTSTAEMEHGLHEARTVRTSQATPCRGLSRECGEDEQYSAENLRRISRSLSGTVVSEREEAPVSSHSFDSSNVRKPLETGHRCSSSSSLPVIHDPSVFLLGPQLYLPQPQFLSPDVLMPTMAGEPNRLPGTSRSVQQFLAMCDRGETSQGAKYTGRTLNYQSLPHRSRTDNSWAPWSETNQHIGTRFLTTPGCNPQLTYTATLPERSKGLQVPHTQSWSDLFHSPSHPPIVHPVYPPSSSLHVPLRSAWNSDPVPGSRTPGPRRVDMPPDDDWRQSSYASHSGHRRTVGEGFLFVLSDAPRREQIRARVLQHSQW
Sequence of UniProt O00487 (O00487 whole entry): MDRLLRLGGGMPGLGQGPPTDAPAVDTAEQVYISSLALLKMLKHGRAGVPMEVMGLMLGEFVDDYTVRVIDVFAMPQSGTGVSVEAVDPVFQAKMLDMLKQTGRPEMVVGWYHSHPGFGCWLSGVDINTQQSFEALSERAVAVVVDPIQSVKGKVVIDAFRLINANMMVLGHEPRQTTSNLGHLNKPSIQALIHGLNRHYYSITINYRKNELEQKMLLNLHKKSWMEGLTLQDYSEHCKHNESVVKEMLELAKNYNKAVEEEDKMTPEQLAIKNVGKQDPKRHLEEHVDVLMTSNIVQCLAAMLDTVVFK

O=C(CCl)N1CCC(OCc2ccccc2F)CC1
inactive: USP42 0.919 | USP46 0.155 | USP47 -0.138 | USP48 -0.151 | USP5 0.445 | USP54 -0.235 | USP7 -0.391 | USP8 0.124 | USP9X -0.0279 | UniProt O00487 0.075
